Data as given in PubChem BioAssay (NCATS).
Inconclusive results are not listed. A number with no mark means an inactive call. The source made the active and inactive calls. The call rests on the fitted dose curve; in most records, active means well fitted activation curve with a large enough effect; inconclusive means small, poorly fitted or top-dose-only effect, or effect the other way; inactive means flat fitted curve, though single readings scatter.

Assay: qHTS Assay for Identification of Small Molecule Agonists for Thrombopoietin (TPO) Signaling Pathway (AID 917)
Conditions: TPO signaling pathway reporter cells, agonist qHTS, stimulated with TPO at its EC50; series mostly up to 38.5 µM; activity, positive = activation: at the top concentration
Method: NIH Molecular Libraries Screening Centers Network [MLSCN]
NIH Chemical Genomics Center [NCGC]
The thrombopoietin (TPO) signaling pathway was assayed in murine Ba/F3 cells stably transfected with the human TPO receptor and a luciferase reporter gene controlled by the Glycoprotein IIb promoter (provided by Axxam). BaF3 cells are an IL-3-dependent pro B cell line that upon TPO stimulation, undergo cell division and induce the megakaryocyte marker, Glycoprotein IIb. The assay was screened at the EC50 of TPO (26 pM) to identify activators of the pathway.
NCGC Assay Protocol Summary:
Cells were maintained at 37 C and 5% CO2in RPMI with 10% fetal bovine serum, 0.5 ng/mL murine IL-3, 100U/ml penicillin and 100 ug/ml streptomycin. Prior to plating, cells were incubated overnight in medium without IL-3. Cells were plated at 250 cells/5uL/well into white solid 1536-well plates, 23 nL of compounds were delivered by a pin tool, and 1 uL of TPO (26 pM final concentration in IL-3 deficient medium) was added. Following 24 hrs of incubation at 37 C and 5% CO2, 4 uL of Steadylite detector mix (PerkinElmer) was added, the plates incubated at room temperature for 10 min and luminescence was measured for 10 s and 2X binning by a ViewLux detector (Perkin Elmer).
On the % scale 0 is the no-effect control and ±100 the full control effect; potency means the concentration at half of the fitted maximal effect.

SMILES | activity, positive = activation [%] | Potency
CC(=O)SCC[N+](C)(C)C | 0.628 | 
Cc1cc(NC(=O)Nc2ccc3c(ccn3C)c2)sn1 |  | 1580 nM (active)
CN(C)c1nc(N)c(C(=O)N=C(N)N)nc1Cl | -6.91 | 
C[N+]1(C)CCC(OC(=O)C(c2ccccc2)c2ccccc2)CC1 | -9.42 | 
C=C[C@H]1CN2CC[C@@H]1C[C@@H]2[C@@H](O)c1ccnc2ccc(OC)cc12 |  | inactive
CCCN(CC1CC1)c1nc(C)nc(Nc2c(Cl)cc(Cl)cc2Cl)c1Cl | 2.98 | 
O=C(O)c1cc(=O)c2ccccc2[nH]1 | -15.7 | 
CN(C)c1nc2c(Br)c(Br)c(Br)c(Br)c2[nH]1 |  | 1260 nM (active)
Cn1c(=O)c2[nH]c(-c3ccccc3)nc2n(C)c1=O | -19.6 | 
CCCCCCCC/C=C\CCCCCCCC(=O)NCCO | -16.9 | 
CCCCN1CCC(n2c(=O)[nH]c3ccccc32)CC1 | 5.67 | 
CN1CCc2ccccc2Cc2[nH]c3ccccc3c2CC1 | -22.9 | 
Clc1ccc(N2CCN(Cc3c[nH]c4ncccc34)CC2)cc1 | -25.1 | 
O=c1[nH]c2cc([N+](=O)[O-])c([N+](=O)[O-])cc2[nH]c1=O | -11.9 | 
CC1(C)CCC=[N+]1[O-] | -8.64 | 
CCCn1c(=O)c2[nH]c(-c3ccc(OCC(=O)NCCN)cc3)nc2n(CCC)c1=O | -6.51 | 
NO | -10.6 | 
N.N.O=C(O)C1(C(=O)O)CCC1.[Pt] | -28 | 
O=C(O)c1cc(=O)c2c(Cl)cc(Cl)cc2[nH]1 | 20.6 | 
O=C(c1cc(O)c(O)c([N+](=O)[O-])c1)c1ccccc1F | -14.7 | 

SMILES | activity, positive = activation [%] | Potency
NCCCCC(=O)O | 13.3 | 
CC(C)(C=O)Cc1cc(C(C)(C)C)c(O)c(C(C)(C)C)c1 | -16.2 | 
COC(=O)c1c(C)[nH]c(C)c1C(=O)c1ccccc1Cc1ccccc1 | -16.2 | 
Cc1ccc(O)c(N=Nc2ccccc2)n1 |  | 79.4 nM (active)
O=c1[nH]c2cc(C(F)(F)F)ccc2n1-c1cc(C(F)(F)F)ccc1O | -14.6 | 
CC(C)NC[C@H](O)COc1cccc2[nH]ccc12 | 3.97 | 
CN(C)C(N)=NCCC[C@H](N)C(=O)O | -10.5 | 
O=C(Nc1cccc(C(=O)Nc2ccc(S(=O)(=O)O)c3cc(S(=O)(=O)O)cc(S(=O)(=O)O)c23)c1)Nc1cccc(C(=O)Nc2ccc(S(=O)(=O)O)c3cc(S(=O)(=O)O)cc(S(=O)(=O)O)c23)c1 | -14.4 | 
CC(C)Cc1ccc([C@H](C)C(=O)O)cc1 | -17.2 | 
N=C(N)SCCc1ccc(CCSC(=N)N)cc1 | -5.16 | 
O=S(=O)(c1cccc2c(I)cccc12)N1CCCNCC1 | -6.42 | 
N[C@@H](CC(=O)O)C(=O)O | -9 | 
O=C(O)CC[C@@H](C(=O)O)N1C(=O)c2ccccc2C1=O | -12.2 | 
O=C(Nc1ccccc1)c1cc([N+](=O)[O-])ccc1Cl |  | 1580 nM (active)
O=C1NC(O)=NC1(c1ccccc1)c1ccccc1 | -12 | 
NCCCCCCCCCCN | -7.72 | 
C[N+](C)(CCCCCC[N+](C)(C)CCCN1C(=O)c2cccc3cccc(c23)C1=O)CCCN1C(=O)c2cccc3cccc(c23)C1=O | 3.11 | 
NC(=O)C(=O)O | -13.4 | 
O=c1[nH]c2ccccc2n1CCCN1CCN(C(c2ccccc2)c2ccccc2)CC1 | -22.1 | 
c1ccc(-c2ccccn2)nc1 | 8.17 | 
